Bioassay records as filed in PubChem.
MPTP inh = mitochondrial permeability transition pore inhibitors, primary screen, biochemical, isolated mouse mitochondria, absorbance | Ca2+ swelling absorbance, 30 min | inhibition, % at 10 µM | 360,000 tested, 1.4% active | AID 602449, 2012;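 active = inhibition of 50% or more, scaled per plate between neutral and stimulator controls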;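 note: 0% = DMSO wells given calcium and 100% = 1 mM EGTA wells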
GRIN3A LBD mod = binders of NR3A ligand-binding domain, primary screen, biophysical, differential scanning fluorimetry, uHTS; NR3A LBD differential scanning fluorimetry, Tm shift; 0% = protein alone, 100% = glycine-bound protein; Glutamate receptor ionotropic, NMDA 3A (GRIN3A) ligand-binding domain; Tm shift relative to glycine control, % at 25 µM; 340,000 tested, 2.5% active; AID 1259313, 2017;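 active = melting temperature shift of at least 10% of the positive control shift, at one fixed dose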
pCIP destab = p/CIP-EGFP fusion destabilizers, primary screen, fluorescence, F442A cells; decrease of EGFP signal, % at 10 µM; 16 h; 290,000 tested, 0.01% active;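 active = EGFP signal decrease of at least 30% at 10 µM or well 3 SD below plate mean, unless failing retest; inactive = the rest, including hits failing retest or dose response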
MIN6 prolif = inducers of MIN6 beta-cell proliferation, primary screen, ATP luminescence, uHTS; MIN6 cells proliferation, ATPlite luminescence, 48 h; cells starved in 0.2% serum; 100% = growth in 10% serum; proliferation, % at 10 µM; 330,000 tested, 0.29% active;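 active = compounds whose signal lies at least 3.5 SD above the mean of all wells on their plate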;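 note: 0% = DMSO-treated cells in low-serum medium and 100% = 10% serum control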
FAS-TE inh = FAS thioesterase domain inhibitors, primary screen, biochemical, fluorescence intensity, uHTS; recombinant FAS-TE, OMFH fluorogenic substrate, fluorescence endpoint; inhibition, % at 15 µM; 360,000 tested, 0.67% active;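 active = compounds whose normalised, plate-corrected inhibition of enzyme fluorescence in the single-dose primary screen is 50% or more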;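 note: 0% = DMSO with enzyme and 100% = substrate without enzyme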
Active calls of the source: *; . = no result shown. Shown are actives, neighbours in structure and some others; about 4.1% of the full set was active somewhere.

SMILES	MPTP inh	GRIN3A LBD mod	pCIP destab	MIN6 prolif	FAS-TE inh
COc1ccccc1Cc1noc(COc2cccc(C)c2C)n1	-3	22*	0	-4	16
O=S(=O)(c1c(F)cccc1F)N(CCc1ccc(F)cc1)C[C@@H](O)COCc1ccccc1	0	-13	.	.	30
CC(=O)c1cccc(-c2ccnc3c2CC(C(=O)NCc2ccco2)O3)c1 (stereo unspecified)	0	.	.	.	-7
S=C1NC2(CCCCC2)Nc2ccccc21	-1	12*	-5	-1	-8
COc1ccc(NC(=O)[C@@H]2CC=C[C@@H]3CCN(C4CCCCC4)C(=O)[C@@H]32)cc1	1	12*	.	0	-2
CC(C)C[C@H]1CNC(=O)C(=O)N1C[C@@H]1CCCN1C[C@H](Cc1ccc(O)cc1)N1C[C@H](Cc2ccccc2)N(CC2CCCCC2)C(=O)C1=O	-1	.	.	.	1
Nc1nonc1-n1nnc(C(=O)N/N=C/c2ccc(OCc3ccccc3)cc2)c1CN1CCCCC1	0	18*	-9	-2	19
COC(=O)[C@@]12C[C@@H](CC(=O)NCCc3ccccc3OC)C(=O)N(Cc3ccccc3)C1=CCC(C)(C)C2	0	.	.	.	.
Oc1cccc(-c2nc3c4c(ncn3n2)-c2ccccc2CC42CCCC2)c1	11	37*	-10	-6	29
Cc1ccccc1NC(=S)N=Nc1c(O)n(C)c2ccc(S(=O)(=O)N3CCOCC3)cc12	1	-4	-14	-5	21
CCCN1C(=O)/C(=C/c2ccc(N3CCOCC3)cc2)NC1=S	-1	-29	-8	-1	-24
COc1ccc2ccccc2c1/C=N/NC(=O)c1nnn(-c2nonc2N)c1C(C)C	3	13*	-10	-7	26
O=C(Nc1cccc(-c2csc(Nc3ccc(Cl)cc3)n2)c1)c1ccccc1	1	25*	5	-8	30
CC(C)(C)c1ccc(C(O)c2ncc(-c3ccccc3F)[nH]2)cc1 (stereo unspecified)	3	.	.	.	12
CCC(CC)C(=O)N(C)c1c(C)nc2c(OCc3ccc(C(F)(F)F)cc3)cccn12	2	.	.	.	13
C#CCOCCOCCOCCNc1nc(N2CCN(C(=O)CCCCCCCCCCNC(=O)[C@H](CCCCN)n3cc(CCO)nn3)CC2)nc(N2CCN(C(=O)CCCCCCCCCCNC(=O)[C@H](CCCCN)n3cc(C[C@@H](C)CC)nn3)CC2)n1	.	20*	.	-7	.
Cc1cccc(NC(=O)CSc2nc3nc4c(cc3c(=O)n2-c2ccccc2)CCCC4)c1	1	19*	-5	0	18
CC(Cl)C(=O)Nc1ccccc1C#N (stereo unspecified)	0	0	-2	-1	-15
O=C(NCc1cccnc1)c1cc(-c2ccccc2)on1	0	11*	0	-3	-5
CCOc1ccc(C(=O)Nc2cc(NC(=O)c3ccc(OCC)c(Cl)c3)cc(C(=O)O)c2)cc1Cl	0	23*	1	-3	18
Cn1nc(OC(=O)Nc2ccccc2)cc1C(F)(F)F	.	.	-6	-4	.
C=CCNC(=O)/C(C#N)=C/c1ccccc1OCc1ccc(C(=O)OC)cc1	1	34*	0	-4	15
O=C(Nc1cccc(NC(=O)c2cncc(Br)c2)c1)c1cncc(Br)c1	0	-2	-6	2	2
COc1ccc2nc3sc(C(=O)NCCCN4CCc5ccccc5C4)cc3cc2c1	45	23*	-7	-4	1
CN(C)S(=O)(=O)c1ccc(S(=O)(=O)NC2CCOC(C)(C)C2)cc1 (stereo unspecified)	-1	3	-4	-3	-10
SMILES	MPTP inh	GRIN3A LBD mod	pCIP destab	MIN6 prolif	FAS-TE inh
N#CCSc1ccccc1NC(=O)COC(=O)C1CCN(C(=O)c2ccc(Cl)cc2)CC1	1	.	.	.	-6
Nc1ncnc2c1ncn2[C@@H]1O[C@H](C(=O)NS(=O)(=O)c2ccccc2[N+](=O)[O-])[C@@H](O)[C@H]1O	-1	.	.	.	-7
C=CCn1c(SCC(=O)NC2CCCC2)nc2sc(C)cc2c1=O	0	21*	.	0	-4
Cn1c(N/N=C/c2c[nH]c3ccccc23)nc2ccccc21	3	19*	-6	-4	0
COc1cccc(CN(C)C(=O)/C=C/c2ccc(S(=O)(=O)N3CCCCCC3)cc2)c1	0	24*	0	-1	18
CC(=O)c1cccc(NC(=O)CCS(=O)(=O)c2cc3c(cc2C)NC(=O)CO3)c1	-1	53*	1	1	-6
CCN(c1nc(N)c(C(=O)N=C(N)N)nc1Cl)C(C)C	1	-2	.	-4	-14
